SW480 rerep – A quantitative high throughput screen for small molecules that induce DNA re-replication in SW480 colon adenocarcinoma cells | SW480 DNA re-replication, Hoechst DNA content imaging, 48 h | AID 624297, 2012 | Potency, µM (highest dose often 46.1 µM), inactives show at the highest dose re-replication activation, actives largely listed as activators | actives 1.8% (n = 340,000); further: % of control where 0% means no effect; nearly all actives have a fitted effect of over 55% in size
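Compounds, transferred as 23 nL by pin tool, were incubated with cells for 48 hr; DNA content per nucleus was then quantified by Hoechst staining and fluorescence plate imaging.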
ELG1 DNA repair – qHTS screen for small molecules that inhibit ELG1-dependent DNA repair in human embryonic kidney (HEK293T) cells expressing luciferase-tagged ELG1; Potency, µM (doses to about 46.1 µM), inactives show at the top dose activity change, negative = inhibition, most hits filed as inhibitors; HEK293T ELG1-luciferase reporter, luminescence, 16 h; DNA damage induced by 5-fluorouridine; actives 2.3% (n = 330,000); further: on the % scale 0 is the no-effect control and ±100 the full control effect; nearly all actives have a fitted effect of over 55% in size
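Reporter activity after DNA damage by 5-fluorouridine is monitored. Compound-treated cells incubate 16 hr at 37 °C, then ONE-Glo is added for 30 min before luminescence reading.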
KB-V1 MDR tox – qHTS assay for MDR1-selective chemotherapeutics: Primary screen using the drug-selected MDR subline cells KB-V1. AID 1347076, 2019. KB-V1 MDR cells viability, CellTiter-Glo, 72 h. Potency, µM (doses to about 46.1 µM), most hits filed as cytotoxic. actives 3.4% (n = 400,000); further: on the % scale 0 is the no-effect control and ±100 the full control effect; nearly all actives have a fitted effect of over 60% in size
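Compound-treated KB-V1 multidrug-resistant cells, 72 h, 37 degrees C; viability by CellTiter-Glo. Fitted qHTS curves give the values.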
KB-3-1 cytotox – qHTS assay for MDR1-selective chemotherapeutics: Primary screen using the parental adenocarcinoma cell KB-3-1. KB-3-1 viability, CellTiter-Glo ATP luminescence, 72 h. Potency, µM (doses to about 46.1 µM), most hits filed as cytotoxic. actives 1.4% (n = 400,000). AID 1347075, 2019; further: on the % scale 0 is the no-effect control and ±100 the full control effect; nearly all actives have a fitted effect of over 60% in size
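Cytotoxicity measured as CellTiter-Glo luminescence after 72 h at 37 C. Compound titrations were pinned onto drug-naive KB-3-1 parental adenocarcinoma cells grown in DMEM with 10% FBS, and normalized data fitted to concentration-response curves.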
MCF10A rerep – A quantitative high throughput screen for small molecules that induce DNA re-replication in MCF 10a normal breast cells | MCF 10A DNA re-replication, Hoechst nuclear intensity, 48 h | Potency, µM (highest dose often 46.1 µM), for the others: at the top dose activity, positive = re-replication, actives largely listed as activators | actives 2.9% (n = 350,000) | AID 624296, 2012; further: % of control where 0% means no effect; nearly all actives have a fitted effect of over 50% in size
Active calls of the source: *; i = inactive; ? = inconclusive; · = no result shown; ! = a repeat was not active; [ ] = remark or other dose. Only some compounds are listed: those with a hit (about 8.1% of all), similar ones and a draw of the others. The call rests on the fitted dose curve; in most records, active means well fitted curve in the direction sought with a large enough effect; inconclusive means small, poorly fitted or top-dose-only effect, or another doubt; inactive means no such curve, though single readings can be large; an effect the other way counts as inactive or inconclusive. Potency means the concentration at half of the fitted maximal effect.

SMILES | SW480 rerep | ELG1 DNA repair | KB-V1 MDR tox | KB-3-1 cytotox | MCF10A rerep
CCc1ccc(S(=O)(=O)/N=C2\C=C(NS(=O)(=O)c3ccccc3)C(=O)c3ccccc32)cc1 | 12% | -30% | i | i | 12%
COc1ccc(NC(=O)c2ccc(CN3CCc4ccccc4C3)cc2)c(OC)c1 | -8% | -28% | i | i | -1%
CC1(CCc2ccccc2)NC(=O)N(CC(=O)Nc2ccc(OC(F)F)cc2)C1=O (configuration not stated) | 1% | ? | 21µM* | i | 4%
O=C(N/N=C/c1ccsc1)c1cc(-c2cccs2)nc2ccccc12 | 6.5µM* | ? | 13µM* | ? | 5.8µM*
COCCn1c(SCc2nc3scc(-c4ccc(Cl)cc4)c3c(=O)[nH]2)nnc1-c1cccc(C)c1 | ? | 23µM* | 5.2µM* | 21µM* | ?
COc1ccc(NCc2nnc(SCC(=O)Nc3nc(-c4ccccc4)cs3)n2-c2ccccc2)cc1 | ? | 11% | i | 13µM* | 10µM*
CCCCn1c(=O)nc2n(-c3ccccc3)c3ccccc3cc-2c1=O | -7% | -1% | 10µM* | ? | -8%
Cc1ccc(OCC(=O)Nc2ccc3c(c2)sc(=O)n3C)cc1 | · | · | i | ? | ·
N=c1c(C(=O)NCC2CCCO2)cc2c(=O)n3ccccc3nc2n1Cc1ccc(Cl)cc1 (configuration not stated) | 0.58µM* | ? | i | ? | ?
COC(=O)NNS(=O)(=O)c1ccc(C)cc1 | 26µM* | 13% | i | i | 0%
COc1ccc(-c2nnc(NC(=O)c3ccccc3C)o2)cc1 | 1% | ? | i | ? | 1%
CN(Cc1ccc(OC(F)F)cc1)C(=O)/C=C/c1ccc(S(=O)(=O)N2CCOCC2)cc1 | -6% | 16µM* | i | i | 11%
O=c1c2cc(NC(=S)NC3CCCC3)ccc2nc2n1CCCCC2 | -7% | 16% | 21µM* | i | 13%
C#CCN1C(=O)C(O)(CC(=O)c2ccc3c(c2)OCCO3)c2ccccc21 (configuration not stated) | -6% | 13% | i | i | -5%
COC(=O)[C@]12CCCCC=C1N(Cc1ccc(Cl)cc1Cl)C(=O)[C@H](CC(=O)N1CCCCC1)C2 | · | · | i | i | ·
COc1ccc(-c2nn(-c3ccccc3)cc2/C=C(\CC(=O)O)c2nc3ccccc3s2)cc1OC | 2% | 1% | i | i | 18µM*
COc1cc(/C=C/C(=O)Nc2cccc(S(=O)(=O)N3CCOCC3)c2)ccc1OCC#N | 4% | ? | i | i | -2%
COCCn1c(CN2CCN(c3cccc(Cl)c3)CC2)nc2c1c(=O)n(C)c(=O)n2C | -15% | 15µM* | ? | i | 6%
O=C(N/N=C/c1ccc([N+](=O)[O-])cc1)c1cccc2cc[nH]c12 | -190% | 8% | i | i | 4%
Cc1ccc(-c2cc(C(=O)N3CCN(S(=O)(=O)c4ccc(Br)s4)CC3)[nH]n2)cc1C | · | · | i | i | ·
O=C(NCCCN1CCOCC1)C(=O)NCC1OCCN1S(=O)(=O)c1ccc(Br)cc1 (configuration not stated) | 3% | ? | · | · | 16%
CCOC(=O)N1CCN(Cc2nc3cc(NC(=O)C(C)C)ccc3n2C(C)C)CC1 | · | · | i | 0.65µM* | ·
COc1ccccc1OCC(=O)N/N=C/C=C/c1ccc([N+](=O)[O-])o1 | ? | ? | 16µM* | ? | ?
COc1cccc(CN(C(=O)Cc2c[nH]c3ccccc23)C(C(=O)NC2CCCCC2)c2ccc(C)o2)c1 (configuration not stated) | ? | 18µM* | 21µM* | ? | 6%
COC(=O)C1=C(C)N(Cc2ccccc2)C(=NCc2cccc(C(F)(F)F)c2)N[C@H]1c1cccc(C(F)(F)F)c1 | 28%[9.22 µM] | 18µM* | ? | ? | 3.7µM*
SMILES | SW480 rerep | ELG1 DNA repair | KB-V1 MDR tox | KB-3-1 cytotox | MCF10A rerep
CC(=O)c1c(C)[nH]c(C(=O)OCC(=O)Nc2ccccc2Cl)c1C | 0% | 8.2µM* | 4.6µM* | 21µM* | 7%
N#Cc1cn(CCOc2ccc(F)cc2)c2ccccc12 | 0% | ? | i | ? | ?
Cc1[nH]n(-c2ccccc2)c(=O)c1/C=N/NC(=O)c1ccc(O)cc1O | ? | -2% | ? | ? | 9%
CCn1c(C)cc(/C=C2\NC(=O)N(Cc3ccc(Cl)cc3)C2=O)c1C | 14µM* | 6% | i | i | ?
COc1ccc(CCNC(=S)N2CCC(Cc3ccccc3)CC2)cc1OC | -2% | 9.2µM* | 15µM* | ? | ?
CCOC(=O)c1ccc(NC(=O)c2cn(-c3ccccc3)nc2-c2ccc(Br)cc2)cc1 | · | · | i | i | ·
N#Cc1c(NC(=O)CSc2nnnn2C2CCCCC2)sc2c1CCCC2 | -2% | 0% | 23µM* | i | 27%
O=c1cc(-c2ccccc2Cl)oc2cc(O)cc(O)c12 | 1% | 10% | i | i | ?
CC1CCN(S(=O)(=O)c2ccc(NC(=O)Cn3nnc(-c4ccccc4F)n3)cc2)CC1 | -4% | -2% | ? | i | -6%
O=c1c2c3c(sc2nc(NCCO)n1Cc1ccco1)CCCCC3 | -2% | ? | i | i | ?
COc1ccc(C(=O)NC(C(=O)NCC2CCCO2)C(C)C)cc1 (configuration not stated) | 3% | 7% | i | i | -6%
COc1ccc2c(c1)C(=NN)c1cc(OC)ccc1-2 | 2% | 23% | 10µM* | i | -5%
O=C(Nc1cnn(Cc2ccc(Cl)cc2Cl)c1)c1noc2c1CCCC2 | 19% | ? | 10µM* | i | 16%
S=C(NCCc1ccccc1)Nc1ccccn1 | -8% | ? | 16µM* | i | 2%
Cc1nc2c(c(C)c1CCC(=O)Nc1ccc(F)cc1)c(=O)n(C)c(=O)n2C | · | · | i | i | ·
CC(C)(C)NC(=O)C1CC(=O)OC12CCOC(C)(C)C2 (configuration not stated) | -7% | 11% | i | i | 0%
